# Source: PubChem BioAssay
# Calls of active or inactive are those of the source.
# Tests used:
# [1] = binders of probe aFSTL3 on microarray, primary screen, stem cell growth factor project, biochemical, small-molecule microarray, fluorescence 635/667 (AID 1064); conditions: higher = more signal;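 further: measures binding of the biotinylated anti-FSTL3 antibody to printed compounds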
# [2] = binders from COS7 lysate, DM2A8 probe, primary screen, torsin A project, cell lysate, small-molecule microarray, fluorescence 635/667 (AID 1065); conditions: higher = more signal, COS7 lysate expressing mutant human TOR1A
# [3] = binders of probe aFGF2 on microarray, primary screen, stem cell growth factor project, biochemical, small-molecule microarray, fluorescence 635/667 (AID 1067); conditions: higher = more signal;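 further: measures binding of biotinylated aFGF2 protein to printed compounds on slides; z-score merges feature fluorescence and signal-to-noise across triplicate slides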
# [4] = binders of probe aFGF10 on microarray, primary screen, stem cell growth factor project, biochemical, small-molecule microarray, fluorescence 635/667 (AID 1071); conditions: higher = more signal;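 further: score merges 667 nm spot intensity and signal to noise from triplicate slides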
# [5] = molecular target: Neurogenic locus notch homolog protein 2 (Homo sapiens) (UniProt Q04721); assay: Notch2 binders on small-molecule microarrays, primary screen, biochemical, small-molecule microarray, 635 nm fluorescence, stem cell growth factors (AID 1073); conditions: Notch2 binding, higher = more signal
# Neurogenic locus notch homolog protein 2 (Homo sapiens), sequence (Q04721 whole entry, looked up, canonical isoform): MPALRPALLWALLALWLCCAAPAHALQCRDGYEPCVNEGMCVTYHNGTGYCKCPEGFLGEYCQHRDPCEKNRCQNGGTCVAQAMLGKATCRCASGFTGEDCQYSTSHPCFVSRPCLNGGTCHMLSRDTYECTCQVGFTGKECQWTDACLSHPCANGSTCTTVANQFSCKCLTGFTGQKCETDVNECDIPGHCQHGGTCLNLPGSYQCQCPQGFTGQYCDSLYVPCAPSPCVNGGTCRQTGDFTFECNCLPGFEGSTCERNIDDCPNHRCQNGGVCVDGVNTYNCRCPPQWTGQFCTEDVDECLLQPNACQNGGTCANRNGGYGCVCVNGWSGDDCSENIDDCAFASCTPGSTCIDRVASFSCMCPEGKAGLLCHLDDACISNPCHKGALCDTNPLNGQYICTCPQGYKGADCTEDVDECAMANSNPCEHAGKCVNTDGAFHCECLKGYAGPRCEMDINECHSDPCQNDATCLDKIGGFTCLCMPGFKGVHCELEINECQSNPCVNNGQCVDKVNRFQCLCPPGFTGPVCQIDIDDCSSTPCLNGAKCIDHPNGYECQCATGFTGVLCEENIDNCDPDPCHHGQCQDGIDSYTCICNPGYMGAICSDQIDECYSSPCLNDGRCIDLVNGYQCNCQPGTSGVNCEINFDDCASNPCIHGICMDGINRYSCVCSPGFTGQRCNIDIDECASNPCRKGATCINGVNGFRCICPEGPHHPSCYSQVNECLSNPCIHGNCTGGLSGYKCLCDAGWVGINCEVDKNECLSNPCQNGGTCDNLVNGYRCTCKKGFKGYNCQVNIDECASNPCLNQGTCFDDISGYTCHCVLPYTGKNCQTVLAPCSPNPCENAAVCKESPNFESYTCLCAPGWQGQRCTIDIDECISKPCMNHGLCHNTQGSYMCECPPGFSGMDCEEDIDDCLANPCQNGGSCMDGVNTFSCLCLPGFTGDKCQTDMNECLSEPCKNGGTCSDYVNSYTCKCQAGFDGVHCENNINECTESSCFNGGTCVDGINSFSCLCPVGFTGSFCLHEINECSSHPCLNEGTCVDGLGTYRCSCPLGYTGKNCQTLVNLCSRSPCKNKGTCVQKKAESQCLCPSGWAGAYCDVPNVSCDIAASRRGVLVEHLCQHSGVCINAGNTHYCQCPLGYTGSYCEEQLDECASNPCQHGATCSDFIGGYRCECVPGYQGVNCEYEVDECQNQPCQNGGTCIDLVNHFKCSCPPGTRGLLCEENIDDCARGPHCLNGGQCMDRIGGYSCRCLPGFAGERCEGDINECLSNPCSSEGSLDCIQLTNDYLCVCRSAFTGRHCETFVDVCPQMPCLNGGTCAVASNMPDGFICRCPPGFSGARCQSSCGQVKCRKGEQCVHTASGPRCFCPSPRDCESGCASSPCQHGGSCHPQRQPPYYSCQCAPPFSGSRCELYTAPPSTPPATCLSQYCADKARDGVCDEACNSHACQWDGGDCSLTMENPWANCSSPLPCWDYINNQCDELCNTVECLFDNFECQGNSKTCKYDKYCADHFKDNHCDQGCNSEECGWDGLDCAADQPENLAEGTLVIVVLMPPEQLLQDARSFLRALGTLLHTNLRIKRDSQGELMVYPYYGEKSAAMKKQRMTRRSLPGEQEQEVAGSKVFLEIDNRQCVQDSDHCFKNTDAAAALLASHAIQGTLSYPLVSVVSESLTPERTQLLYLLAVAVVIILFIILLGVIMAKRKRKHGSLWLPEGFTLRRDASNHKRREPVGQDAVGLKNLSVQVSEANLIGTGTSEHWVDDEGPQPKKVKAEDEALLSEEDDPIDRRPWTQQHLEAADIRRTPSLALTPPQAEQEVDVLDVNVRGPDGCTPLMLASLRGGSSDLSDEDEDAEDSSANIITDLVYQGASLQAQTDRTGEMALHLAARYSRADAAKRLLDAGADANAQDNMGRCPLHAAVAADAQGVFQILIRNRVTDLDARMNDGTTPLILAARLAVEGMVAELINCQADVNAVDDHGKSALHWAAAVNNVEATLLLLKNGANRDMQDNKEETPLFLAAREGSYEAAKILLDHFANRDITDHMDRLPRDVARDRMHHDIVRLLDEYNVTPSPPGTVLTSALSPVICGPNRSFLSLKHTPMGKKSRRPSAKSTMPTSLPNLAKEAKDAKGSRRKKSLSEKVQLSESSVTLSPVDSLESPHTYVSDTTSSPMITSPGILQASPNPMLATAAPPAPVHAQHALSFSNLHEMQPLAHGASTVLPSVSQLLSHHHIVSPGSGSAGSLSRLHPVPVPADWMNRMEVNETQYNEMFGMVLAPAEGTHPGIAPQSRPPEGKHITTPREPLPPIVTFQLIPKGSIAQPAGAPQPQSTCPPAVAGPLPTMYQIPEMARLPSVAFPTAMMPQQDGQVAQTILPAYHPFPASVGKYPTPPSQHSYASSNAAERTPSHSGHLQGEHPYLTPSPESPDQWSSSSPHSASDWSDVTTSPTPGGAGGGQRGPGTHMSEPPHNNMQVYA
# [6] = molecular target: Pro-neuregulin-1, membrane-bound isoform (Homo sapiens) (UniProt Q02297); assay: NRG1 binders on small-molecule microarrays, primary screen, psychiatric disease protein project, biochemical, small-molecule microarray, fluorescence 635/667 (AID 1075); conditions: NRG1 binding, 635 nm fluorescence, higher = more signal;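 further: score combines 667 nm spot fluorescence with signal to noise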
# Pro-neuregulin-1, membrane-bound isoform (Homo sapiens), sequence (Q02297 whole entry, looked up, the tested form may be a part, canonical isoform): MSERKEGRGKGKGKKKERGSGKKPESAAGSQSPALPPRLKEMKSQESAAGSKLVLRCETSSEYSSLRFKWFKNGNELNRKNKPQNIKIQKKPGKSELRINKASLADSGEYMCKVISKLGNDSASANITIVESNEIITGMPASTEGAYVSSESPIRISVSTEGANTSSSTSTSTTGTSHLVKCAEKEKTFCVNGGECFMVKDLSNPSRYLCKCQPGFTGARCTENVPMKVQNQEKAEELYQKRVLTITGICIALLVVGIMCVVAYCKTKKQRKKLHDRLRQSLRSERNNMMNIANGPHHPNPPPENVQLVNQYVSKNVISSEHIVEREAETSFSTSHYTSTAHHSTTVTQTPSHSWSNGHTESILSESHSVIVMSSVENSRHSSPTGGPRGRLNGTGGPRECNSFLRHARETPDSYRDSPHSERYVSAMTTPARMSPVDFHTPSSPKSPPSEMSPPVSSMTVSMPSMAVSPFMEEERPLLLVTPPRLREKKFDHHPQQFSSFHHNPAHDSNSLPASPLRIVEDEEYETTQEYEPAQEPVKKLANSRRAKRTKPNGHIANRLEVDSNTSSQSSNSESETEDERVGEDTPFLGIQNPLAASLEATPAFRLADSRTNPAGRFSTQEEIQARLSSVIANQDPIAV
# [7] = tested on: Neuregulin-1 EGF-like domain; assay: binders of neuregulin-1 EGF-like domain, primary screen, biochemical, small-molecule microarray, 635 nm fluorescence (AID 1081); conditions: small-molecule microarray binding, higher = more signal;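 further: binding of the protein to compounds printed on small-molecule microarray slides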
# [8] = FRG1 promoter luciferase signal modulators, primary screen, FRG1 inhibition for FSHD, cell-based, C2C12 myotubes, firefly/Renilla luciferase, luminescence (AID 1084); conditions: higher = more signal, called active from +8 up or from −8 down
# [9] = binders of probe aFST on microarray, primary screen, stem cell growth factor project, biochemical, small-molecule microarray, fluorescence 635/667 (AID 1086); conditions: higher = more signal;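 further: score merges 667 nm fluorescence with signal-to-noise of each printed compound spot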
# [10] = binders of probe aHhip on microarray, primary screen, stem cell growth factor project, biochemical, small-molecule microarray, fluorescence 635/667 (AID 1087); conditions: higher = more signal;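 further: score merges spot fluorescence at 667nm with spot signal to noise ratio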
# [11] = tested on: PRMT1 (protein arginine N-methyltransferase 1); assay: PRMT1 binders on small-molecule microarrays, primary screen, biochemical, small-molecule microarray, 635 nm fluorescence (AID 1088); conditions: small-molecule microarray binding, higher = more signal;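 further: binding of Prmt1 protein to compounds spotted on small-molecule microarray slides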
# [12] = yeast growth modulation, basal conditions, primary screen, YJM789 clinical isolate, OD600, 24 h (AID 1089);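 further: growth of clinical yeast isolate S. cerevisiae YJM 789 seeded 1000 cells per well; test concentration not given here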; conditions: S. cerevisiae YJM789 growth, higher = more signal, called active from +8 up or from −8 down
# [13] = fission yeast growth modulation, primary screen, strain 972, OD600, 24 h, no modulator (AID 1090);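 further: basal condition with compound alone and no growth modifier present; test concentration not given here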; conditions: S. pombe 972 growth, higher = more signal, called active from +8 up or from −8 down
# [14] = S. cerevisiae growth modulation with rapamycin, primary screen, strain BY4716, OD600, 96 h (AID 1091); conditions: higher = more signal, called active from +8 up or from −8 down; further: test concentration not given here
# [15] = molecular target: Torsin-1A-interacting protein 2 (Homo sapiens) (UniProt Q8NFQ8); assay: LULL1 binders on small-molecule microarray, primary screen, cell lysate, human LULL1 lysate, 635/667 nm fluorescence (AID 1092); conditions: hLULL1 lysate binding, 635 nm fluorescence, higher = more signal;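 further: probe is lysate of COS7 cells overexpressing human LULL1; score merges per-feature 667 nm fluorescence with signal-to-noise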
# Torsin-1A-interacting protein 2 (Homo sapiens), sequence (Q8NFQ8 whole entry, looked up): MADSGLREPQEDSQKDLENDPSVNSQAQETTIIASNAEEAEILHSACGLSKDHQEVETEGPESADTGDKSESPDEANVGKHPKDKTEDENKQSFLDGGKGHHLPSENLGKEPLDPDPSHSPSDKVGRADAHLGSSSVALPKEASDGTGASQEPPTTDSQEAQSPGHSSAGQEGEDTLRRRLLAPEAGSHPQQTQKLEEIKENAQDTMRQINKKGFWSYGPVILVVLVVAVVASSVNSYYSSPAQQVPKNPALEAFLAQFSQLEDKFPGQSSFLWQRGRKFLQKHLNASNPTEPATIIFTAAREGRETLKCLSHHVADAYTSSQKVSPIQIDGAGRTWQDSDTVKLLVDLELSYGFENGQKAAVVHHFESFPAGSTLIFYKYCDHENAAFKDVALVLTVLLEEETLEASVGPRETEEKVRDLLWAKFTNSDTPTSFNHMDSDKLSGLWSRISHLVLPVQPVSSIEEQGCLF
# [16] = E. coli growth modulation, two-sided OD650, primary screen, E. coli filamentation project, strain DRC41, 24 h (AID 1093); conditions: OD650, 24 h, higher = more signal, called active from +8 up or from −8 down;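 further: MC1000 strain lacking acrAB efflux and sulA so SOS filamentation is blocked; test concentration not given here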
# [17] = small-molecule microarray binders of probe aLefty2, primary screen, biochemical, biotinylated probe, 635/667 nm fluorescence (AID 1094); conditions: higher = more signal;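 further: score merges spot fluorescence near 667 nm with spot signal-to-noise ratio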
# [18] = tested on: Noggin (protein binding on small-molecule microarray); assay: Noggin binders on small-molecule microarray, primary screen, biochemical, 635/667 nm fluorescence (AID 1095); conditions: 635 nm fluorescence, higher = more signal;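 further: score merges 667 nm feature fluorescence with signal to noise over triplicate slides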
# [19] = molecular target: Neurogenic locus notch homolog protein 3 (Homo sapiens) (UniProt Q9UM47); assay: NOTCH3 binders on small-molecule microarray, primary screen, biochemical, 635/667 nm fluorescence (AID 1096); conditions: NOTCH3 binding, 635 nm fluorescence, higher = more signal
# [20] = small-molecule microarray binders of probe aEGFR, primary screen, biochemical, biotinylated probe, 635/667 nm fluorescence (AID 1097); conditions: higher = more signal;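 further: probe is a biotinylated anti-EGFR antibody binding compounds printed on slides; score combines fluorescence near 667 nm and signal to noise of each spot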
SMILES,composite z-score [1],composite z-score [2],composite z-score [3],composite z-score [4],composite z-score [5],composite z-score [6],composite z-score [7],z-score [8],composite z-score [9],composite z-score [10],composite z-score [11],z-score [12],z-score [13],z-score [14],composite z-score [15],z-score [16],composite z-score [17],composite z-score [18],composite z-score [19],composite z-score [20]
CON=C(C)CCN1CCCc2nc(C)c(C)cc21,-0.411,-0.205,-0.0266,0.28,0.512,0.397,0.908,0.885 (inactive),0.192,0.12,1.43,-0.596 (inactive),-0.837 (inactive),0.0921 (inactive),1.92,0.0129 (inactive),-0.0179,0.513,0.632,0.0376
CC(CCN1CCCCc2nc(C)c(C)cc21)=NOC[C@@H](O)[C@H]1O[C@@H]2OC(C)(C)O[C@@H]2[C@H]1O,-0.368,0.454,-0.138,0.188,-0.224,0.459,0.0465,0.442 (inactive),-0.346,-0.136,0.908,-1.58 (inactive),0.186 (inactive),-0.164 (inactive),-0.428,0.579 (inactive),-0.225,1.07,0.218,-0.0179
CC(=O)OC[C@H]1O[C@H](CC=NO[C@H](C)c2cn([C@@H]3COC[C@H]3O)nn2)C=C[C@@H]1OC(C)=O,-0.239,0.0556,-0.131,0.294,0.277,-0.0528,0.422,-0.956 (inactive),-0.149,-0.0673,0.611,-2 (inactive),-0.535 (inactive),-0.277 (inactive),-0.3,-0.763 (inactive),-0.23,0.411,0.212,-0.0845
COC(=O)CC=C[C@@H](C)[C@@H](C=NOC[C@@H](O)COCc1ccco1)OC,-0.663,2.07,-0.225,-0.813,-1.05,-0.209,0.532,0.103 (inactive),-0.466,-0.164,0.302,-0.0605 (inactive),-0.543 (inactive),0.225 (inactive),0.378,-0.255 (inactive),-0.336,1.49,-0.456,-0.132
CCOC(=O)CCN1C(=O)[C@H]2[C@H]3[C@H](O)[C@H](O)CC(=NNC(=O)OCc4ccccc4)[C@H]3CC[C@H]2C1=O,-0.594,1.05,-0.133,-0.884,-0.871,-1.03,-1.43,-0.695 (inactive),0.138,-0.0632,-0.0993,-0.756 (inactive),0.59 (inactive),-0.596 (inactive),-1.53,-0.287 (inactive),-0.0515,0.608,0.032,-0.103
CCOC(=O)CCN1C(=O)[C@H]2[C@H]3[C@H](O)[C@H](O)CC(=NOCC(C)C)[C@@H]3CC[C@H]2C1=O,-0.784,1.88,-0.234,-1.05,-0.567,-0.849,0.296,-0.398 (inactive),-0.595,-0.0994,0.868,-0.535 (inactive),-0.219 (inactive),-0.629 (inactive),-0.953,-0.127 (inactive),-0.0956,1.39,-0.321,0.163
CC(C)=CCCC(C)=CCON=C1[C@H]2CCn3c(=O)n(-c4ccccc4)c(=O)n3[C@H]2[C@H](O)[C@@H]2O[C@H]12,-0.279,0.207,0.0243,0.0859,0.934,0.634,0.994,-1.52 (inactive),0.516,-0.0645,1.56,-0.504 (inactive),-5.66 (inactive),-0.784 (inactive),2.36,-1.1 (inactive),0.207,0.59,1.07,-0.0211
CC[C@@H](c1ccccc1)n1c(=O)n2n(c1=O)[C@H]1[C@H](O)[C@@H]3O[C@@H]3C(=NOCc3ccccc3)[C@H]1CC2,0.83,0.374,-0.172,0.0913,0.57,0.834,0.504,2.67 (inactive),-0.0575,-0.13,-0.454,0.183 (inactive),-1.17 (inactive),0.191 (inactive),0.786,-0.866 (inactive),-0.132,1.3,0.81,-0.0824
Cc1cc(C)c(-c2cc([C@H](C)ON=C[C@@H](C)[C@H](OCc3ccccc3)C(C)C)on2)c(C)c1,-0.355,0.298,-0.0901,0.0823,-0.637,-0.529,-1.22,0.239 (inactive),-0.342,0.0505,-0.903,0.0494 (inactive),0.217 (inactive),0.817 (inactive),-0.91,-0.461 (inactive),0.0469,0.481,0.0065,-0.067
C=CCOCC1CN2[C@@H](CC[C@@H](C)[C@@H]2c2ccc(Br)cc2)C(=O)O1 (stereo not given in full),-0.155,0.0527,-0.16,-0.204,-0.619,-0.391,-0.479,-0.0613 (inactive),-0.546,-0.0994,-0.149,-0.349 (inactive),-0.592 (inactive),0.338 (inactive),-0.581,0.415 (inactive),-0.296,0.167,-0.405,-0.0953
CC(CCC(=O)OC[C@H]1O[C@H](C#Cc2ccccc2)C=C[C@@H]1Oc1ccc(C)cc1)=NOC(C)CN1CCCCc2nc(C)c(C)cc21 (stereo not given in full),-0.172,-0.116,-0.211,-0.12,-0.565,0.904,-0.491,0.49 (inactive),-0.697,-0.143,0.479,-0.167 (inactive),-0.324 (inactive),-0.773 (inactive),0.238,0.136 (inactive),-0.0454,-0.0193,-0.171,-0.18
COC(=O)[C@@H]1CC[C@H](C)[C@@H](c2ccc(C)cc2)N1C(=O)c1ccc(C=NOC[C@@H](O)[C@H]2O[C@@H]3OC(C)(C)O[C@@H]3[C@H]2O)cc1,-0.264,0.123,-0.0138,0.343,0.962,0.441,0.72,0.453 (inactive),0.794,-0.271,0.886,-1.17 (inactive),0.459 (inactive),-0.431 (inactive),1.23,1.6 (inactive),-0.0916,0.159,1.14,0.0453
CC=CC1=C(CO)[C@H](O)[C@H]2O[C@H]2[C@@H]1O,-0.267,0.112,-0.0425,0.192,0.486,-0.356,0.592,0.746 (inactive),0.133,0.154,0.028,0.285 (inactive),1.03 (inactive),-0.258 (inactive),0.0048,0.712 (inactive),-0.221,0.59,0.429,-0.128
CC(=O)OC[C@H]1O[C@H](CC=NOCC[C@@H]2C=C[C@H](OC(C)=O)[C@@H](COC(C)=O)O2)C=C[C@@H]1OC(C)=O,-0.544,1.16,-0.13,0.414,0.29,-0.254,0.537,1.06 (inactive),0.425,0.0623,1.46,-0.996 (inactive),0.526 (inactive),-0.0043 (inactive),0.137,0.712 (inactive),0.0024,0.772,0.757,0.0707
COC(=O)CC=C1c2ccccc2[C@H](OC)[C@H]1C,-0.033,-0.113,-0.0044,0.234,-0.0929,-0.395,-0.293,0.009 (inactive),0.137,-0.0296,-0.32,0.649 (inactive),0.863 (inactive),0.387 (inactive),-0.655,0.194 (inactive),-0.0732,0.189,-0.562,-0.0657
CCc1cc2c(nc1CC)CCN(CCC(C)=NOC(C)CN1CCCCc3nc(C)c(C)cc31)C2 (stereo not given),-0.154,1.24,-0.073,0.541,1.11,0.946,1.07,0.795 (inactive),0.544,-0.174,1.49,-0.379 (inactive),-16.2 (active),-0.755 (inactive),2.42,0.546 (inactive),0.0809,0.932,1.08,0.142
O=C1[C@H]2[C@H]3[C@H](O)[C@H](O)CC(=NOC[C@@H](O)COCc4ccco4)[C@@H]3CC[C@H]2C(=O)N1Cc1ccc2c(c1)OCO2,-0.622,2.39,-0.292,-0.738,-0.541,-0.285,1.1,-0.196 (inactive),-0.0769,0.2,1.4,0.421 (inactive),0.674 (inactive),0.463 (inactive),-0.689,2.06 (inactive),-0.172,1.17,-0.177,-0.0177
O=C1CCCC=C1C(O)c1ccc([N+](=O)[O-])cc1 (stereo not given),-0.396,0.267,-0.187,0.535,0.254,-0.832,-0.0876,0.925 (inactive),-0.315,-0.355,0.0679,-0.293 (inactive),0.0434 (inactive),-0.289 (inactive),-0.33,0.999 (inactive),-0.114,0.111,0.273,0.613
O=C1[C@H]2[C@H]3[C@H](O)[C@H](O)CC(=NO[C@@H]4O[C@H](CO)[C@@H](O)[C@H](O)[C@H]4O)[C@@H]3CC[C@H]2C(=O)N1c1cccc(Oc2ccccc2)c1,-0.309,0.21,-0.125,0.649,0.628,0.495,1.02,0.423 (inactive),0.365,0.0373,-0.175,-0.603 (inactive),0.275 (inactive),0.0506 (inactive),0.879,0.364 (inactive),-0.028,0.672,0.449,0.0102
